Measurements as given in PubChem BioAssay (NCI).
The panel holds about 83,000 compounds, 20% with a hit somewhere; the sample as a whole holds those more often.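 Testing used 96-well plates and a 48-hour single-concentration exposure. Example: -40 means 40% of the starting cells died.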 Values without a mark were called inactive. Calls of active or inactive are those of the source.

Tested on: HCT-15 colon
Assay: NCI-60 one-dose screen, 48 h (100 = growth as untreated, 0 = no growth, -100 = all killed)
Settings: 10 µM unless noted
Method: Growth inhibition of the HCT-15 human tumor cell line is measured as a screen for anti-cancer activity. Cells are grown in 96 well plates and exposed to the test compound for 48 hours. Compounds are tested at a single concentration, which is 10^-5 M for most compounds. The reported endpoint is percent growth (GI% or GIPRCNT), where numbers from 0 - 100% represent growth inhibition, and numbers from -100% - 0 represent cell death. For example, a value of 40 represents 60% growth inhibition. A value of 0 means no net growth occurred over the course of the experiment. A value of -40 indicates 40% of cells at the beginning of the experiment died by the end of the experiment. A value of -100 means all cells are dead at the end of the experiment.
NCI-60 Human Tumor Cell Lines Screen was performed using the standard one-dose NCI protocol, which is described in more detail at https://dtp.cancer.gov/discovery_development/nci-60/default.htm.
Compounds with GIPRCNT values below 10 were considered active. Activity score was based on GIPRCNT using the following formula: […]
Score is 0 for GIPRCNT values of 100 or above, 50 for GIPRCNT values of 0, and 100 for GIPRCNT values of -100.

Q: `COC1=C(c2ccccc2)C(=O)C(OC)=C(c2ccccc2)C1=O` was tested. Which growth did it give?
A: The growth was 97.6%.

Q: `COc1ccc(CCN2C(=O)CSC2=S)cc1OC` was tested. Which growth did it give?
A: Its growth is 84%.

Q: For `O=C(Nc1ccc(Cl)cc1)Nc1nc2ccc([N+](=O)[O-])cc2s1`, which growth is on record?
A: The growth was -42.7% (active).

Q: How did the growth turn out when `Cc1ccc(-c2nnc3sc(C4=Cc5ccccc5OC=C4)nn23)cc1` was run?
A: The growth was 92.9%.

Q: With `COc1ccccc1N1CCN(C2=NN=C(c3cccc(Cl)c3)c3ccccc3C2)CC1` as the molecule, how does the growth read?
A: Its growth is 15.8%.

Q: For `O=S(=O)(Nc1cc(Cl)c(F)c(Cl)c1)c1ccc(-c2cnc(C3CC3)o2)cc1`, which growth is on record?
A: The growth was 35.2%.

Q: For `CN1CCN(c2ccc3c(C(N)=O)c(NC(=O)c4ccc(C(C)(C)C)cc4)sc3c2)CC1`, which growth is on record?
A: The growth was 16.4%.

Q: `CN(C)CCn1c2ccc(N)cc2c2nc3ccccc3nc21` was tested. Which growth did it give?
A: The growth was 21.1%.

Q: How did the growth turn out when `O=C(NCCCCCCNC(=O)c1c2c(nc3ccccc13)-c1cccnc1SC2)c1c2c(nc3ccccc13)-c1cccnc1SC2` was run?
A: The growth was 74.8%.

Q: With `CN(C)c1ncc(/C=C2\SC(=S)N(Cc3ccccc3Cl)C2=O)s1` as the molecule, how does the growth read?
A: Its growth is 84.6%.

Q: With `CCN1CCN(Cc2ccc(C(=O)Nc3nc4ccc(Oc5ccnc(C(=O)NC)c5)cc4s3)cc2C(F)(F)F)CC1` as the molecule, how does the growth read?
A: The growth was 6.98% (active).

Q: With `CNC(=O)c1cc(Oc2ccc3nc(NC(=O)c4cccc(C(F)(F)F)c4)sc3c2)ccn1` as the molecule, how does the growth read?
A: The growth was 98.1%.

Q: `Cc1ccc(-c2csc(N/N=C/c3nc4ccccc4n3C3CC3)n2)cc1` was tested. Which growth did it give?
A: The growth was 80.6%.

Q: Which growth does the source give for `CC(C)=CCc1c(O)c(CC=C(C)C)c2c(c1O)C(=O)C1=C[C@@H]3C[C@H]4C(C)(C)O[C@@](C/C=C(\C)C(=O)O)(C3=O)[C@@]14O2` here?
A: Its growth is -30% (active).

Q: `Cc1ccc(S(=O)(=O)N/N=C/c2cn(-c3ccc(F)cc3)nc2-c2ccc(S(C)(=O)=O)cc2)cc1` was tested. Which growth did it give?
A: The growth was 99.4%.

Q: How did the growth turn out when `CCn1c2ccc(/C=N/OCCCN(C)C)cc2c2cc(/C=N/OCCCN(C)C)ccc21` was run?
A: Its growth is -13% (active).

Q: `CCC(=O)Nc1ccc(-c2nc(-c3cccc(O)c3)c(-c3ccnc(Br)c3)[nH]2)cc1` was tested. Which growth did it give?
A: Its growth is 78.6%.

Q: With `CCN1C(=O)N(CC)C2SC(N/N=C/c3ccc(F)cc3)=NC21` (stereo not given) as the molecule, how does the growth read?
A: Its growth is 14.9%.

Q: For `Oc1ccc(-c2nnc(SCc3ccc(O)c4ncccc34)o2)cc1`, which growth is on record?
A: The growth was 7.43% (active).

Q: Which growth does the source give for `COc1cc(/C=C/C(=O)c2ccc(NC(=O)COc3cccc4cccnc34)cc2)cc(OC)c1OC` here?
A: Its growth is 50.3%.

Q: For `Cc1ccc(Cc2cnc(NC(=O)/C(C#N)=C/c3ccc(-c4ccc(Cl)cc4)o3)s2)cc1`, which growth is on record?
A: Its growth is 93.3%.

Q: Which growth does the source give for `C/C(=C(/C)C1CC1CCN(C(=O)c1ccc([N+](=O)[O-])cc1)S(=O)(=O)c1ccc(C)cc1)C1CCCCC1` (stereo not given) here?
A: The growth was 98.1%.

Q: For `CCCC(=O)NC(c1cccnc1)c1ccc2c(C)ccnc2c1O` (stereo not given), which growth is on record?
A: Its growth is 26.9%.

Q: `C=CCn1c(SCC(=O)Nc2cccc(C(=O)/C=C/c3ccccc3)c2)nc2ccccc2c1=O` was tested. Which growth did it give?
A: The growth was 57.9%.

Q: How did the growth turn out when `COc1cc(/C=C/C(=O)c2ccc(NC(=O)CSc3nnc(-c4ccc5nc(-c6ccccc6)[nH]c5c4)o3)cc2)cc(OC)c1OC` was run?
A: The growth was 87.6%.

Q: `CC[C@]12C=CCN3CC[C@]4(C(=C(C(=O)OC)C1)Nc1cc5c(cc14)[C@@H]1[C@H](O5)[C@@H](O)[C@@]4(CC)CC(C(=O)OC)=C5Nc6cc(OC)ccc6[C@@]56CCN1[C@@H]46)[C@@H]32` was tested. Which growth did it give?
A: Its growth is -19.9% (active).

Q: With `CCOC(=O)Nc1ccc(-c2nc(-c3cccc(O)c3)c(-c3ccnc(Br)c3)[nH]2)cc1` as the molecule, how does the growth read?
A: Its growth is 30.7%.

Q: For `CCN1C(=O)N(CC)C2SC(N/N=C/c3ccccc3)=NC21` (stereo not given), which growth is on record?
A: The growth was 16.9%.

Q: With `COc1ccc(N2CCN(C(=O)CSc3ccc(-c4nc5cc(C)c(C)cc5[nH]4)cn3)CC2)cc1` as the molecule, how does the growth read?
A: The growth was 52.8%.

Q: Which growth does the source give for `COc1ccc2c(C3=C(c4c[nH]c5ccccc45)C(=O)N(O)C3=O)coc2c1` here?
A: The growth was 92.2%.

Q: Which growth does the source give for `COc1ccc2c(ccn2C(=O)N2c3ccccc3Sc3ccccc32)c1` here?
A: The growth was 32.7%.

Q: How did the growth turn out when `Oc1ccc(CSc2nnc(-c3ccccc3)n2-c2ccccc2)c2cccnc12` was run?
A: The growth was 13.6%.

Q: For `N/C(=N\OC(=O)CSc1nc2ccccc2s1)c1ccc2ccccc2c1`, which growth is on record?
A: The growth was 101%.

Q: How did the growth turn out when `N#Cc1c(-c2ccccc2)cc(-c2c[nH]c3ccccc23)nc1-c1c[nH]c2ccccc12` was run?
A: Its growth is 99.3%.

Q: `N=c1c2cc(-c3ccccc3)oc2ncn1/N=C/c1ccccc1` was tested. Which growth did it give?
A: The growth was 36.9%.

Q: `C=C1C(=O)O[C@@H]2C[C@@H](C)[C@H](OC)CC(=O)[C@](C)(OC(C)=O)C[C@H](OC(=O)/C(C)=C\C)[C@@H]12` was tested. Which growth did it give?
A: Its growth is 58.9%.

Q: Which growth does the source give for `Brc1cccc(/C=N/Nc2nc(N/N=C/c3cccc(Br)c3)nc(N3CCOCC3)n2)c1` here?
A: The growth was -8.94% (active).

Q: Which growth does the source give for `CCOC(=O)CC(=O)CSC1=NC2C(NN1)N(C)C(=O)N2C` (stereo not given) here?
A: The growth was 63%.

Q: How did the growth turn out when `CS(=O)c1nccc(-c2c(-c3ccc(F)c(OCc4ccccc4)c3)nc3sccn23)n1` (stereo not given) was run?
A: Its growth is 74.8%.

Q: For `O=C1NC(=O)c2c1c1c3ccccc3ccc1c1[nH]c3ccccc3c21`, which growth is on record?
A: The growth was 13.4%.
